# Measurements published in PubChem BioAssay (Tox21).
# Records with an inconclusive call do not appear. Entries that show only a call come without a potency. Activity calls are given as the source filed them. Calls follow the shape of the full dose curve.
# Target: D(2) dopamine receptor (Homo sapiens) (UniProt P14416)
# Experiment: Dopamine D2 receptor (DRD2) small molecule agonists, cell-based qHTS assay (AID 1963594); also: nearly all actives have a fitted effect of over 35% in size
# Details: HEK293-DRD2 cAMP HTRF, agonist mode, 30 min; series mostly up to 92.4 µM
# From the text: National Center for Advancing Translational Sciences [NCATS]
# Division of Preclinical Innovation [DPI]
# U.S. Environmental Protection Agency [EPA]
# National Institutes of Environmental Health Sciences [NIEHS]
# National Toxicology Program [NTP]
# U.S. Food and Drug Administration [FDA]
# DRD2 is the D2 subtype of the dopamine receptor, which is coupled to Gi subtype of G protein-coupled receptor. This G protein-coupled receptor inhibits adenylyl cyclase activity. The DRD2-HEK293 cell line stably expressing D2 dopamine receptor can be used for screening agonists and antagonists of interactions between D2 and its ligands. The Hek293-DRD2 cAMP assay is based on HTRF technology. It measures changes of cAMP accumulation in response to Gi coupled GPCR activation or inhibition.
# Tox21 Assay Protocol Summary:
# DRD2-Hek293 cells were dispensed at 600 cells/3uL/well in 1536-well white plates using a Multidrop Dispenser. After the assay plates were incubated at a 37 C/5% CO2 incubator for 24 h, 1 uL of Ro20-1724 at final concentration of 0.1 mM was transferred to the assay plate by a Flying Reagent Dispenser. Following Ro20-1724 addition, 23 nL of compound dissolved in DMSO, positive controls or DMSO only was added to the assay plates via Wako pintool station. The assay plates were incubated at room temperature for 10 min. Next, 1 uL of NKH477 at 200nM was added into the plates. After the assay plates were incubated at room temperature for an additional 30 min, 2.5 ul/well of cAMP-d2 and 2.5 ul/well of anti-cAMP-cryptate were added respectively into the assay plates using a Flying Reagent Dispenser. The plates were incubated at room temperature for 1 h. The fluorescence intensity in the plates was measured at 340 nm excitation and 665 & 620 nm emission by an Envision plate reader.
# Potency is read from the fitted curve at half-maximal effect.
# D(2) dopamine receptor (Homo sapiens), sequence (P14416 whole entry, looked up): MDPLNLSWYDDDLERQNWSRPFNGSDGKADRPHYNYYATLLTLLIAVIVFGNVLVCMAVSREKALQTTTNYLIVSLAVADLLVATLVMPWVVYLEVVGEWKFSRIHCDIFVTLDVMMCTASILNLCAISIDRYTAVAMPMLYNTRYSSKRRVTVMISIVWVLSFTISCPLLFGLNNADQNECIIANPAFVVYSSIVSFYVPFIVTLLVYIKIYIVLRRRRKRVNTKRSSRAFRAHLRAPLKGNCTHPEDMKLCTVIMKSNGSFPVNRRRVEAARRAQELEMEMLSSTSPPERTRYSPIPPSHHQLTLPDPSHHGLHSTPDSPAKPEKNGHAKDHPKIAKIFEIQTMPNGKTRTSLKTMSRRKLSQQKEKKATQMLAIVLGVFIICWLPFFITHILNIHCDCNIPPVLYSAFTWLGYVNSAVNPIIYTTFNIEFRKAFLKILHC
row,Structure (SMILES),Potency
1,N#C/C(=C1/SC[C@@H](c2ccc(Cl)cc2Cl)S1)n1ccnc1,26.6 µM (active)
2,CC(C)(C)CC(C)(C)c1ccccc1O,inactive
3,OC12N=C(c3ccccc3)SC1Cc1cc(Cl)ccc12 (stereo not given),inactive
4,CCc1cc(SCc2sc(-c3ccc(C(F)(F)F)cc3)nc2CN2CCN(c3ccc(OC)cc3)CC2)ccc1OCC(=O)O,inactive
5,CN1[C@@H]2CC[C@H]1CC(OC(=O)C(CO)c1ccccc1)C2 (stereo not given in full),inactive
6,CC(C)(C)c1ccc(N)cc1,inactive
7,CN(C)CCOC(=O)C(c1ccccc1)C1(O)CCCC1 (stereo not given),inactive
8,COc1ccc(CCN(C)CCCC(C#N)(c2ccc(OC)c(OC)c2)C(C)C)cc1OC (stereo not given),inactive
9,CCOC(=O)C1=C[C@]2(CC)CCCN3CCc4c(n1c1ccccc41)[C@@H]32,inactive
10,CCN(C(=O)N(CC)c1ccccc1)c1ccccc1,inactive
11,Cc1cc(Cl)c(C)cc1Cl,inactive
12,[Cl][Au]([Cl])[Cl],inactive
13,CC(=O)SCC(CC(=O)c1ccc(C)cc1)C(=O)O (stereo not given),inactive
14,Cc1ccc2c(c1)CCCN2,inactive
15,O=C(O)Cc1cc(I)c(Oc2ccc(O)c(I)c2)c(I)c1,inactive
16,COCCOC(=O)CC#N,inactive
17,CCC(Cl)C(Cl)C(Cl)CC(Cl)C(Cl)C(C)Cl (stereo not given),inactive
18,COc1cc(NCc2ccc3nc(N)nc(N)c3c2C)cc(OC)c1OC,inactive
19,Clc1ccc2nsnc2c1NC1=NCCN1,inactive
20,COC(=O)C(C)=O,inactive

row,Structure (SMILES),Potency
1,O=C(CCCN1CCN(c2ccc(F)cc2)CC1)NC1c2ccccc2CSc2ccccc21 (stereo not given),inactive
2,CCO[Si](CC(C)C)(OCC)OCC,inactive
3,CC(=O)N1CCN(c2ccc(OC[C@H]3CO[C@](Cn4ccnc4)(c4ccc(Cl)cc4Cl)O3)cc2)CC1,inactive
4,Clc1cccc(C(c2ccc3nc[nH]c3c2)n2ccnc2)c1 (stereo not given),inactive
5,CCCCCCCCCCCCC1CO1 (stereo not given),inactive
6,Cc1nc2ccccc2c(=O)o1,inactive
7,O=c1[nH]c(=O)n([C@H]2C[C@H](O)[C@@H](CO)O2)cc1C(F)(F)F,inactive
8,COc1ccc(/C=N/NC(=O)c2ccncc2)cc1OC,inactive
9,O=C(c1ccc(F)cc1)C1CCN(CCn2c(=S)[nH]c3ccccc3c2=O)CC1,inactive
10,CC(CN(C)C)CN1c2ccccc2CCc2ccccc21 (stereo not given),inactive
11,O=C(Nc1ccc(S(=O)(=O)N2CCOCC2)cc1)c1cc(Cl)ccc1NS(=O)(=O)c1ccc(Cl)s1,inactive
12,O=C(Nc1ccc(Cl)c(Cl)c1)c1cc(Cl)cc(Cl)c1O,inactive
13,O=C(O)c1c(Cl)ccc(Cl)c1Cl,inactive
14,NC(=O)c1c(Cl)cccc1Cl,inactive
15,OCCN1CCN(CCCN2c3ccccc3Sc3ccc(Cl)cc32)CC1,inactive
16,CC(C)c1ccc2cc(C(C)C)ccc2c1,inactive
17,C#CC(O)C(CC)CCCC (stereo not given),inactive
18,ClC(Cl)Cl,inactive
19,CC(=O)O[Si](C)(OC(C)=O)OC(C)=O,inactive
20,CCN(CC)c1ccc2c(-c3ccccc3C(=O)O)c3ccc(=[N+](CC)CC)cc-3oc2c1,58.8 µM (active)
